Inconclusive results are not listed. The source holds several records for some structures; these can differ, active in one and inactive in another. The source made the active and inactive calls. Unless noted, calls follow the shape of the dose curve; as a rule, active = well fitted curve in the direction sought with a large enough effect in the repeat runs; inconclusive = weak or mixed curves; inactive = no such curve, though single readings can be large; an effect the other way counts as inactive or inconclusive.
Assays:
[1] = A CellTox Green Cytotoxicity Assay to monitor cytotoxicity in HepG2 cells - 0 hour (AID 1224882); also: nearly all actives have a fitted effect of over 35% in size
Procedure, shortened: (§1)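 First, HepG2 cells (600/well) mixed with reagent were plated; second, after 5 h at 37 C they received compounds via pintool; third, fluorescence was measured at 0 h through 40 h at 8 h intervals.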

[2] = A CellTox Green Cytotoxicity Assay to monitor cytotoxicity in HepG2 cells - 32 hour (AID 1224883); also: nearly all actives have a fitted effect of over 50% in size
Procedure, shortened: as §1

[3] = A CellTox Green Cytotoxicity Assay to monitor cytotoxicity in HEK293 cells - 8 hour (AID 1224884); also: nearly all actives have a fitted effect of over 35% in size
Procedure, shortened: (§2)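 Dead-cell fluorescence measured kinetically: asymmetric cyanine dye, HEK293, 600 cells/well, 5 h settle, 23 nL cpd/DMSO, 37 C, reads 0–40 h every 8 h.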

[4] = qHTS RealTime-Glo MT Cell Viability Assay in HepG2 cells - 16 hour (AID 1224885); also: nearly all actives have a fitted effect of over 50% in size
Procedure, shortened: (§3)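 qHTS, HepG2, 600 cells/well, RealTime-Glo (NanoLuc + prosubstrate) added with cells; 5 h preincubation; DMSO compound addition; 37 C; luminescence at 0/8/16/24/32/40 h.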

[5] = qHTS RealTime-Glo MT Cell Viability Assay in HEK293 cells - 24 hour (AID 1224886); also: top concentration of the series differs between compounds; nearly all actives have a fitted effect of over 50% in size
Procedure, shortened: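 Assay medium contained NanoLuc luciferase plus cell-permeant prosubstrate, added with HEK293 cells at 600 cells/well. After 5 h at 37 C/5% CO2 compounds were added; plates stayed at 37 C for 40 h with serial luminescence reads.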

[6] = qHTS RealTime-Glo MT Cell Viability Assay in HEK293 cells - 8 hour (AID 1224887); also: top concentration of the series differs between compounds; nearly all actives have a fitted effect of over 50% in size
Procedure, shortened: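 600 HEK293 cells per well, dispensed already mixed with RealTime-Glo MT reagents. Compound dosing came 5 h later. The same wells were read for luminescence at 0, 8, 16, 24, 32 and 40 h of exposure at 37 C.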

[7] = A CellTox Green Cytotoxicity Assay to monitor cytotoxicity in HEK293 cells - 16 hour (AID 1224888); also: nearly all actives have a fitted effect of over 35% in size
Procedure, shortened: as §2

[8] = qHTS RealTime-Glo MT Cell Viability Assay in HepG2 cells - 0 hour (AID 1224889); also: nearly all actives have a fitted effect of over 50% in size
Procedure, shortened: as §3

[9] = A CellTox Green Cytotoxicity Assay to monitor cytotoxicity in HepG2 cells - 8 hour (AID 1224890); also: nearly all actives have a fitted effect of over 45% in size
Procedure, shortened: as §1

[10] = qHTS assay to identify small molecule antagonists of the estrogen receptor alpha (ER-alpha) signaling pathway using the BG1 cell line in the presence of 0.1 nM 17-beta-estradiol - cell viability counter screen (AID 1259241); also: nearly all actives have a fitted effect of over 40% in size
Procedure, shortened: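 Estradiol-stimulated (0.1 nM) VM7Luc4E2 cells exposed to compounds 22 hr; viability measured by fluorescence of cleaved CellTiter-Fluor substrate after 30 min.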

[11] = qHTS assay to identify small molecule antagonists of the androgen receptor (AR) signaling pathway using the MDA cell line in the presence of 0.5 nM R1881 - cell viability counter screen (AID 1259242); also: nearly all actives have a fitted effect of over 45% in size
Procedure, shortened: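 qHTS format. MDA-kb2 (MMTV-luc, AR/GR responsive) + cpd + 0.5 nM R1881 final, 16 hr 37C/0% CO2 → CellTiter-Fluor 30 min → fluorescence intensity.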

[12] = molecular target: Androgen receptor (Homo sapiens) (UniProt P10275); test: qHTS assay to identify small molecule antagonists of the androgen receptor (AR) signaling pathway using the MDA cell line in the presence of 0.5 nM R1881 (AID 1259243); also: nearly all actives have a fitted effect of over 50% in size; also: potency is read from the fitted curve at half-maximal effect
Procedure, shortened: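 Antagonist mode quantitative HTS in MDA-kb2 MMTV-luciferase cells, agonist R1881 at 0.5 nM final, 16 hr exposure at 37C and 0% CO2, luminescent detection.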

[13] = molecular target: Estrogen receptor (Homo sapiens) (UniProt P03372); test: qHTS assay to identify small molecule antagonists of the estrogen receptor alpha (ER-alpha) signaling pathway using the BG1 cell line in the presence of 0.1 nM 17-beta-estradiol (AID 1259244); also: nearly all actives have a fitted effect of over 50% in size
Procedure, shortened: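 Reporter is a stably transfected luciferase under four estrogen responsive elements in VM7Luc4E2 cells expressing native full-length ER-alpha; inhibition of 0.1 nM (final) 17beta-estradiol-driven signal over 22 h is read by luminescence.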

[14] = qHTS assay to identify small molecule HDAC inhibitors (AID 1259364); also: potency is read from the fitted curve at half-maximal effect;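 also: wild-type HCT-116 cells with endogenous class I/II HDAC activity; nearly all actives have a fitted effect of over 45% in size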; as to activity change, negative = inhibition: top concentration of the series differs between compounds
Procedure, shortened: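 Quantitative high-throughput format: overnight-seeded HCT-116 cells got compounds for 2 hr at 37C; HDAC-Glo I/II reagent added, 30 min RT, luminescence measured.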

[15] = qHTS assay to identify small molecule agonists of the sonic hedgehog signaling (Shh) pathway - cell viability counter screen (AID 1259366); also: nearly all actives have a fitted effect of over 50% in size; also: potency is read from the fitted curve at half-maximal effect
Procedure, shortened: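 Same-well cytotoxicity read. Gli1-Luc reporter 3T3 cells; compounds 24hr, 37C/5% CO2; CellTiter-Fluor fluorescence.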

[16] = qHTS assay to identify small molecule agonists of the sonic hedgehog signaling (Shh) pathway (AID 1259368; calls by dose curve;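 also: NIH/3T3-derived 3T3Gli1-Luc cells carrying a stable Gli1-driven firefly luciferase reporter; series mostly up to about 92 µM; nearly all actives have a fitted effect of over 15% in size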)
Procedure, shortened: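 Quantitative high-throughput format using a Gli1-driven firefly luciferase reporter line derived from NIH/3T3 cells. After a 24 hr compound treatment at 37 C and 5% CO2, luminescence reported Gli1 response element activity.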

[17] = qHTS assay to identify small molecule antagonists of the sonic hedgehog signaling (Shh) pathway (AID 1259369; calls by dose curve; also: nearly all actives have a fitted effect of over 45% in size; also: potency is read from the fitted curve at half-maximal effect)
Procedure, shortened: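 Stable Gli1-Luc reporter NIH/3T3 clone; quantitative HTS in stimulated mode with conditioned medium. Luminescence measured after 24hr compound treatment at 37 C.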

[18] = qHTS assay to identify small molecule phospholipidosis (PLD) inducers (AID 1259344; active = well fitted curve in the direction sought with a large enough effect; an effect the other way counts as inactive or inconclusive; also: potency is read from the fitted curve at half-maximal effect)
Procedure, shortened: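 Phospholipid accumulation was scored by imaging: fixed, Hoechst-counterstained HepG2 cells stained with LipidTOX Red after 24 h compound exposure at 37 C. Read-outs were pit count and pit intensity per well or per cell, with amiodarone and DMSO controls.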

[19] = qHTS assay to identify small molecule HDAC inhibitors - cell viability counter screen (AID 1259365)
Procedure, shortened: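 After overnight seeding at 1,500 cells per well, wild-type HCT-116 cultures took up compounds in DMSO for 2hr at 37 C. Viable cell content came from luminescence with CellTiter-Glo.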

[20] = qHTS assay to identify small molecule antagonists of the sonic hedgehog signaling (Shh) pathway - cell viability counter screen (AID 1259367); also: nearly all actives have a fitted effect of over 55% in size
Procedure, shortened: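 Viability was read by CellTiter-Fluor fluorescence in the same wells, reagent added 23 hr into compound treatment and incubated 1 hr at 37C. The 3T3 Gli1-Luc reporter cells (2,000/well) received conditioned medium after compound and ran 24 hr.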
% is scaled to controls: 0 for no effect and ±100 for the full control effect.

Sequence of Androgen receptor (Homo sapiens) (P10275 whole entry, looked up): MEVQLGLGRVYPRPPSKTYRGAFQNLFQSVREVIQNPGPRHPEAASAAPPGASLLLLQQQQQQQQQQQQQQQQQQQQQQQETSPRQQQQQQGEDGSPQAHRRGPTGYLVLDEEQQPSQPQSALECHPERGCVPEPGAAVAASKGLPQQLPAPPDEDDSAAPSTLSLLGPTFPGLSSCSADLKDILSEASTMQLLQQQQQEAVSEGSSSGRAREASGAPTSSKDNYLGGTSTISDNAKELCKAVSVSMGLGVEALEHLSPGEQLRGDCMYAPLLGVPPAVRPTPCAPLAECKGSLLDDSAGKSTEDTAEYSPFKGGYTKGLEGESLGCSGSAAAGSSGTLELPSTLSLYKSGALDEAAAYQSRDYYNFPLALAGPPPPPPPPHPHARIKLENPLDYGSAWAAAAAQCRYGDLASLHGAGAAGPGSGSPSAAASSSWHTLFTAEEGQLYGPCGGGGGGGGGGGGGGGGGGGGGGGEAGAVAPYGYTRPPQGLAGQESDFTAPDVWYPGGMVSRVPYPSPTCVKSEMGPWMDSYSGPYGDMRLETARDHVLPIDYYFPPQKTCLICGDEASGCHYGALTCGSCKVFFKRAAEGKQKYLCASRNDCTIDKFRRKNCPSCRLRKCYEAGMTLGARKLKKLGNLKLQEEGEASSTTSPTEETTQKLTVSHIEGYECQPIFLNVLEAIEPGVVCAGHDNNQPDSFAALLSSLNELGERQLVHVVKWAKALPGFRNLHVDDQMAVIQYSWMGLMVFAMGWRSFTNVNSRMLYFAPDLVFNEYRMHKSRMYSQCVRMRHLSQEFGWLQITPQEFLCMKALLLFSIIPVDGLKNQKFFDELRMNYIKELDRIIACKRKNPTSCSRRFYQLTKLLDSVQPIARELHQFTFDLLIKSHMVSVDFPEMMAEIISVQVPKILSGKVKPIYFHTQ
Sequence of Estrogen receptor (Homo sapiens) (P03372 whole entry, looked up): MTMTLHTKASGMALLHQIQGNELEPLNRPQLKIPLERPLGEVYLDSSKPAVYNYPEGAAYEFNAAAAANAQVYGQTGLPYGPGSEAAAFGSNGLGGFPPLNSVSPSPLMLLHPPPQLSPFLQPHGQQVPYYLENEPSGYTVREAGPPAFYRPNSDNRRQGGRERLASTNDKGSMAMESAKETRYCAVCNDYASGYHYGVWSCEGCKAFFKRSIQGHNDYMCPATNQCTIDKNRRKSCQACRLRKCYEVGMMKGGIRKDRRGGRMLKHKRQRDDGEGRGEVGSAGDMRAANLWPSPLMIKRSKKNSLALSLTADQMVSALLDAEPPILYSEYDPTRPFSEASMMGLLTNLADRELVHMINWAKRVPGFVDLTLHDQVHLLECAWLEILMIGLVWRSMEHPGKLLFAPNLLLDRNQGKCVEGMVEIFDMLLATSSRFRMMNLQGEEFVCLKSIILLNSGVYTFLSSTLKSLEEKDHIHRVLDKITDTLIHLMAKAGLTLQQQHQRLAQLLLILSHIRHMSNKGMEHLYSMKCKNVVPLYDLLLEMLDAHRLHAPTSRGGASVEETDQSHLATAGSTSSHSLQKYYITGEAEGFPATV

CC(=O)OC[C@H]1O[C@@H](n2ncc(=O)[nH]c2=O)[C@H](OC(C)=O)[C@@H]1OC(C)=O
inactive: Potency [1] | Potency [2] | Potency [3] | Potency [4] | Potency [5] | Potency [6] | Potency [7] | Potency [8] | Potency [9] | Potency [10] | Potency [11] | Potency [12] | Potency [13] | Potency [14] | Potency [15] | outcome [16] | Potency [17]

OCCN1CCN(CCCN2c3ccccc3C=Cc3ccccc32)CC1
inactive: Potency [1] | Potency [2] | Potency [3] | Potency [4] | Potency [5] | Potency [6] | Potency [7] | Potency [8] | Potency [9] | Potency [10] | Potency [11] | Potency [13] | PLD induction [18] 0.496% [at 7.66 µM] | Potency [14] | Potency [19] | outcome [16]
active: Potency [18] 12.6 µM | Potency [15] 11.9 µM

CC1OC(=O)C(C)OC1=O (stereo not drawn)
inactive: Potency [1] | Potency [2] | Potency [3] | Potency [4] | Potency [5] | Potency [6] | Potency [7] | Potency [8] | Potency [9] | Potency [10] | Potency [11] | Potency [13] | Potency [14] | Potency [19] | Potency [15] | Potency [20] | outcome [16] | Potency [17]

O=C(OCCc1ccccc1)c1ccccc1
inactive: Potency [1] | Potency [2] | Potency [3] | Potency [4] | Potency [5] | Potency [6] | Potency [7] | Potency [8] | Potency [9] | Potency [10] | Potency [11] | Potency [13] | Potency [19] | Potency [15] | Potency [20] | outcome [16] | Potency [17]
active: Potency [14] 9.69 µM

CC(=O)NO
inactive: Potency [1] | Potency [2] | Potency [3] | Potency [4] | Potency [5] | Potency [6] | Potency [7] | Potency [8] | Potency [9] | Potency [10] | Potency [11] | Potency [12] | Potency [18] | Potency [14] | Potency [19] | Potency [15] | outcome [16] | Potency [17]

C/C=C(/C(=C/C)c1ccc(OC(C)=O)cc1)c1ccc(OC(C)=O)cc1
active: Potency [17] 29.8 µM
inactive: Potency [1] | Potency [2] | Potency [3] | Potency [4] | Potency [5] | Potency [6] | Potency [7] | Potency [8] | Potency [9] | Potency [10] | Potency [11] | Potency [13] | Potency [14] | Potency [19] | Potency [15] | Potency [20] | outcome [16]

CC(CSC(=O)c1ccccc1)C(=O)N1C[C@@H](Sc2ccccc2)C[C@H]1C(=O)O (stereo partly drawn)
inactive: cytotoxicity [1] 5.13% [at 15.8 µM] | cytotoxicity increase [2] -3.06% [at 15.8 µM] | cytotoxicity increase [3] 0.0018% [at 15.8 µM] | activity change, negative = cytotoxic [4] 2.9% [at 15.8 µM] | activity change, negative = cytotoxicity [5] -5.81% [at 15.8 µM] | activity change, negative = cytotoxicity [6] -4.84% [at 15.8 µM] | activity change [7] -0.144% [at 15.8 µM, active compounds read high] | activity change, negative = cytotoxicity [8] -0.48% [at 15.8 µM] | cytotoxicity increase [9] -3.03% [at 15.8 µM] | activity change, negative = cytotoxicity [10] 3.73% [at 19 µM] | viability change, negative = cytotoxic [11] 5.22% [at 19 µM] | Potency [13] | Potency [18] | activity change, negative = inhibition [14] 3.83% [at 19 µM] | activity change, negative = cytotoxicity [19] -1.25% [at 19 µM] | viability change, negative = cytotoxic [15] -5.51% [at 19 µM] | viability change, negative = cytotoxic [20] 1.29% [at 19 µM] | activity change, negative = inhibition [17] 9.12% [at 19 µM]

O=C1OC(CN2CCOCC2)CN1/N=C/c1ccc([N+](=O)[O-])o1 (stereo not drawn)
active: Potency [12] 26.6 µM
inactive: Potency [1] | Potency [2] | Potency [3] | Potency [4] | Potency [5] | Potency [6] | Potency [7] | Potency [8] | Potency [9] | Potency [10] | Potency [11] | Potency [13] | Potency [18] | Potency [14] | Potency [19] | Potency [15] | Potency [20] | outcome [16]

c1ccc(CNCCNCc2ccccc2)cc1
inactive: Potency [1] | Potency [2] | Potency [3] | Potency [4] | Potency [5] | Potency [6] | Potency [7] | Potency [8] | Potency [9] | Potency [10] | Potency [11] | Potency [13] | Potency [14] | Potency [19] | Potency [15] | Potency [20] | outcome [16]

CCCn1cnc2c1c(=O)n(CCCCC(C)=O)c(=O)n2C
inactive: Potency [1] | Potency [2] | Potency [3] | Potency [4] | Potency [5] | Potency [6] | Potency [7] | Potency [8] | Potency [9] | Potency [10] | Potency [11] | Potency [12] | Potency [13] | Potency [18] | Potency [14] | Potency [19] | Potency [15] | outcome [16]

O=P(O)(OCc1ccccc1)OCc1ccccc1
inactive: Potency [1] | Potency [2] | Potency [3] | Potency [4] | Potency [5] | Potency [6] | Potency [7] | Potency [8] | Potency [9] | Potency [10] | Potency [11] | Potency [13] | Potency [14] | Potency [19] | Potency [15] | Potency [20] | outcome [16]

O=[N+]([O-])c1ccc2[nH]ncc2c1
inactive: Potency [1] | Potency [2] | Potency [3] | Potency [4] | Potency [5] | Potency [6] | Potency [7] | Potency [8] | Potency [9] | Potency [10] | Potency [11] | Potency [13] | Potency [14] | Potency [19] | Potency [15] | Potency [20] | outcome [16]

Cc1cc(N)c2cc(NC(=O)Nc3ccc4nc(C)cc(N)c4c3)ccc2n1
inactive: Potency [1] | Potency [2] | Potency [3] | Potency [4] | Potency [5] | Potency [6] | Potency [7] | Potency [8] | Potency [9] | Potency [10] | Potency [11] | Potency [12] | Potency [14] | Potency [19] | outcome [16]
